Compound activity deposited in PubChem by National Center for Advancing Translational Sciences (NCATS).
D2 ag-1: activates the human D2 dopamine receptor; activation, % (concentration not given with the values); P14416; DiscoveRx PathHunter D2 beta-arrestin, luminescence, 90 min; 100% = 57 uM dopamine signal; 360,000 tested, 0.084% active; in the data active = activation above about 40%; inconclusive = between about 15% and that limit
Target sequence (P14416 whole entry, looked up): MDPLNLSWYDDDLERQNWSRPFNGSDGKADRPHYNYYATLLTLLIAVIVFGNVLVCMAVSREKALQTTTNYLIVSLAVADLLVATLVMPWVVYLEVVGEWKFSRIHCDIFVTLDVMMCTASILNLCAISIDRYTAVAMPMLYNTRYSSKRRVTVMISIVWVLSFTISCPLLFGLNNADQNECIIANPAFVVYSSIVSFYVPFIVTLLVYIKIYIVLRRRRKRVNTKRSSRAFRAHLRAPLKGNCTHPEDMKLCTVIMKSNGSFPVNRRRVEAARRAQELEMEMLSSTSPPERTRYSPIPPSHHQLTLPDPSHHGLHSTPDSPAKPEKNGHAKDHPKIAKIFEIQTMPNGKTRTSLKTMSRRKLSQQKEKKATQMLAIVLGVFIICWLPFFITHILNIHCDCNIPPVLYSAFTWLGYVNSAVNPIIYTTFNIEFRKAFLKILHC
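DiscoveRx PathHunter D2 beta-arrestin cells (2,100/well) attached overnight, then compound-stimulated 90 min at 37 C in HBSS/10 mM HEPES/0.1% Tween-20 buffer; beta-galactosidase complementation read by luminescence after 1 h at ambient temperature. Dopamine 57 uM final (EC100) as control.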
D2 PAM-1: potentiates the human D2 dopamine receptor allosterically. P14416. DiscoveRx D2 beta-arrestin cells, luminescence, 90 min; 100% = 57 uM dopamine signal. potentiation, % (test concentration not listed). 360,000 tested, 0.23% active; in the data active = potentiation above about 50%; inconclusive = mostly about 30% to 49%
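PathHunter D2 cells, attached overnight at 37 deg C, received compound in DMSO plus dopamine at EC20 (50 nM final) for 90 min at 37 deg C. Beta-arrestin recruitment was read as luminescence after 1 h with detection reagent at ambient temperature.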
D2 PAM-2: D2 dopamine receptor (human) potentiation. HEK293 T-REx D2, calcium flux, EC20 dopamine potentiation. potentiation, % at 10 µM. 340,000 tested, 0.34% active. AID 485347;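 active = potentiation over 3 SD above the plate norm, cut at about 30% in these data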; also: 0% is about no effect
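Using a no-wash calcium dye in inducible, force-coupled HEK293 Trex cells expressing D2, we tracked fluorescence each second for 180 s after compound, then for 180 s after EC20 dopamine to detect augmented signalling.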
D2 ag-2: activates the human D2 dopamine receptor; AID 485358; HEK293 T-REx D2 cells, calcium flux agonist mode; P14416; 340,000 tested, 0.53% active; activation, % at 2 µM;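 active = activation over 3 SD above normal in the single-dose calcium agonist read, cut at about 30% in these data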; also: 0% is about no effect
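Calcium-flux readout, 1 cycle/sec over 180 s following compound pin transfer, in inducible HEK293 Trex D2 cells (force-coupled); dopamine controls included. Positive calcium responses during this window marked compounds as potential agonists.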
D2 antag: antagonizes the human D2 dopamine receptor | P14416 | HEK293 TREx D2 cells, calcium flux, dopamine EC80 | inhibition, % at 10 µM | 340,000 tested, 2% active; in the data active = inhibition above about 30%; inactive = below that, where a call was filed; also: 0% is about no effect
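In this primary screen, negative modulation is detected by tracking calcium flux after an EC80 dopamine challenge in inducible HEK293 T-REx D2 cells preexposed to test compound for 180 s.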
An asterisk follows results filed as active; ? = inconclusive; . = not tested or not shown. Shown are actives, neighbours in structure and some others; about 2.4% of the full set was active somewhere.

SMILES | D2 ag-1 | D2 PAM-1 | D2 PAM-2 | D2 ag-2 | D2 antag
CCN1CCN(C(=O)c2ccc3c(c2)c(C)c(C)n3Cc2ccccc2)CC1 | -1 | -16 | -32 | 0 | 38*
O=C(NCc1nc2ccccc2[nH]1)c1cccc(S(=O)(=O)N2CCOCC2)c1 | -3 | -9 | -2 | 0 | 38*
CC(C)[C@@H](C(=O)OCC(=O)Nc1ccc2c(c1)OCO2)N1C(=O)c2ccccc2C1=O | 1 | -15 | 1 | -1 | 46*
CC12CN3CC(C)(CN(C1)C3c1ccc([N+](=O)[O-])o1)C2 (configuration not stated) | 3 | 1 | -8 | 0 | 32*
CC(C)CCNC(=O)C1CCC(CNS(=O)(=O)c2ccc(Cl)cc2)CC1 (configuration not stated) | -2 | -7 | 4 | -3 | 34*
CCOC(=O)N1CCN(CC(O)COc2ccccc2C(C)C)CC1 (configuration not stated) | 3 | -12 | -16 | 0 | 6
COc1ccc(C2=Nn3c(nnc3-c3ccccn3)SC2)cc1OC | -5 | -4 | 14 | 2 | -15
Cc1cccc(N2CCN(C(=O)CNC(=O)C3CCCCC3)CC2)c1C | 2 | 14 | -4 | 1 | 1
O=C(Nc1cc(C(F)(F)F)ccc1N1CCOCC1)c1cncc(Br)c1 | 0 | -3 | -6 | 0 | 31*
CCn1c(SCC(=O)c2[nH]c(C)c(C(C)=O)c2C)nnc1-c1cccs1 | 0 | 3 | -8 | 0 | 99*
CCOC(=O)c1cccc(NC(=O)CCn2c(=O)oc3ccccc32)c1 | -1 | -6 | -14 | -2 | 32*
O=C(O)COc1ccccc1-c1nc(-c2ccccc2)c(-c2ccccc2)[nH]1 | 8 | 7 | 9 | 0 | -2
NS(=O)(=O)c1ccc2c(c1)C(=NO)c1cc(S(N)(=O)=O)ccc1-2 | 8 | -3 | -6 | 1 | -7
S=C(c1ccc(-c2ccccc2Cl)o1)N1CCCCC1 | -1 | -12 | -23 | 0 | 4
COC(=O)Nc1ccc(C)cc1NC(=O)OC | -2 | 13 | -5 | 1 | -9
Cc1ccc(S(=O)(=O)N(CC(=O)N2CCOCC2)CC(=O)N2CCOCC2)cc1 | -1 | -6 | 31* | 0 | 5
O=C(COC(=O)c1ccc(O)cc1O)Nc1ncc(Cl)cc1Cl | 5 | 9 | -1 | 2 | 31*
O=C(COC(=O)c1ccccc1Br)NCCN1C(=O)CSC1=O | 3 | -21 | 7 | -1 | 6
OC(CNC1CCCC1)COc1c(F)cc(Br)cc1F (configuration not stated) | -4 | -11 | -12 | 0 | 16
CN(CC(=O)Nc1ccc(Cl)c(C(F)(F)F)c1)C(=O)Cc1c[nH]c2ccccc12 | -2 | -4 | 4 | 0 | 3
COc1cc(SC)ccc1C(=O)NC1CCCCC1 | -5 | -12 | 6 | 0 | 10
CCCn1c(N)c(N(CCOC)C(=O)c2ccccc2)c(=O)[nH]c1=O | -1 | -1 | -11 | 1 | 55*
CC(OC(=O)c1ccc([N+](=O)[O-])o1)C(=O)Nc1nc(-c2ccc(F)c(F)c2)cs1 (configuration not stated) | 7 | 66* | -6 | 0 | 3
O=C(NCc1cn2ccsc2n1)c1cccc(C(F)(F)F)c1 | -1 | -6 | 11 | 0 | -9
COC(=O)CN1C(=O)N/C(=C/c2cc3c(cc2OC)OCO3)C1=O | -5 | 15 | 35* | 0 | 29
SMILES | D2 ag-1 | D2 PAM-1 | D2 PAM-2 | D2 ag-2 | D2 antag
COc1ccc(NC(=O)CSc2ncnc3sc(C)cc23)cc1 | 0 | -2 | -5 | -1 | 32*
O=S(=O)(NCc1cc(-c2ccccc2)no1)c1ccccc1 | -6 | -3 | 1 | 0 | -6
Cc1ccc(COC(=O)c2cccc(S(=O)(=O)N3CCCCC3)c2)cc1 | -7 | -20 | 13 | -1 | -15
CCOC(=O)c1ccc(Nc2nnc(C(C)(C)C)c(=O)[nH]2)cc1 | 0 | -10 | 0 | 0 | 53*
COc1ccc(N2CCN(CC(O)COc3ccc(C(C)(C)C)cc3)CC2)cc1 (configuration not stated) | . | . | -2 | 9 | .
COc1ccccc1N1CCN(CCC(=O)Nc2cccc(Cl)c2)CC1 | -2 | -26 | -39 | 36* | 96*
Cc1cccc(N(CC(=O)NC2CCCC2)C(=O)CS(=O)CC(=O)Nc2ccc3c(c2)OCO3)c1 (configuration not stated) | -3 | -8 | -14 | 0 | 32*
CC1(C)CC(N(Cc2ccco2)C(=O)Cc2ccccc2)CCO1 (configuration not stated) | 2 | -21 | -6 | 0 | -14
COCCN(CC1CCCN(C2Cc3ccccc3C2)C1)C(=O)c1cccs1 (configuration not stated) | -1 | -21 | -1 | 0 | 1
O=C(CSc1ccc(Br)cc1)NCC(c1ccco1)N1CCCCC1 (configuration not stated) | -4 | 3 | 0 | 0 | 39*
Cc1ccc(C)c(Nc2ncnc3nc[nH]c23)c1 | -5 | -11 | -5 | 1 | 8
S=C(Nc1ccc(Oc2ccccc2)cc1)N(CCCN1CCOCC1)Cc1ccccn1 | -3 | -5 | -27 | 3 | -20
COc1ccccc1CCNCc1ccc(OC)c(OCc2ccccc2)c1 | -2 | -16 | . | . | .
Cc1ccc(NC(=O)NCc2ccccn2)cc1 | 2 | -10 | 4 | -2 | 59*
CCOC(=O)c1ccc2[nH]c3c(c2c1)CN(C)CC3 | -4 | -10 | 1 | 0 | 16
CCc1ccc(OCc2n[nH]c(=S)n2C(C)CCCC(C)C)cc1 (configuration not stated) | 13 | 0 | 3 | 2 | 48*
COc1ccc(/C=C/c2nnc(NC(C)=O)s2)cc1 | -3 | -6 | 8 | 2 | 3
Cc1ccc(CNCCCSc2nc(C)cc(C)n2)cc1 | -4 | -3 | -14 | 0 | 63*
Cc1ccccc1C(=O)Nc1ccc(N2CCN(C(=O)c3ccco3)CC2)cc1 | -2 | -1 | 10 | -1 | -2
COc1cccc(C2NC(=O)NC(C)=C2C(=O)Nc2ccc(C)cc2)c1OC (configuration not stated) | -3 | -19 | -4 | 0 | 31*
CCC1(c2ccccc2)C(=O)NCNC1=O | -4 | -3 | 4 | 2 | 33*
c1ccc(CN2CCC3(CCCc4ccccc43)CC2)cc1 | -1 | -25 | -13 | 0 | 43*
COc1ccccc1NC(=O)Nc1ccc(-n2ccc(C(F)(F)F)n2)cc1 | 1 | -14 | -14 | 1 | 71*
O=C(NCc1ccco1)c1nn(-c2ccccc2)c(=O)c2ccccc12 | -2 | -17 | -3 | -1 | -11
Nc1nnc(SCC(=O)Nc2nccs2)s1 | -3 | 1 | -5 | 2 | 5
